Measurements taken from PubChem BioAssay AID743130 (Broad Institute, 2013).
Unmarked numbers belong to inactive results.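 Rule for the calls: active = fitted curve rises past 20% activation at a concentration no higher than the top valid tested dose; inactive = activity opposite to the expected signal increase, and the rest.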

Assay: cell wall integrity pathway activation in yeast – S. cerevisiae reporter strain, C. neoformans project, dry powder, dose response (AID 743130)
Details: S. cerevisiae Rlm1-lacZ reporter, luminescence, 4 h, hits give high values

SMILES: Cc1ccc(OCCn2c(=S)[nH]c3ccccc32)c(C(C)C)c1
- maximal activation (at 0.135 µM): 2.35%
- maximal activation (at 0.26 µM): 3.69%
